Test results: the supplement of paper PMC7411054

Key:
Conditions in all cases: treatment time: 24 h
A549-ACTB-RAB5A [1] = assay: lowest phenotypically active concentration; higher = less potent
Procedure, shortened: (§1)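 Two criteria together defined phenotypic activity: deviation and reproducibility. Deviation meant ≥3 of 4 wells beyond the 95th percentile of Euclidean distances in solvent control wells, and reproducibility meant a median replicate Pearson correlation above the 95th percentile of non-replicates. Wells had been treated for 24 h at 0.3, 1, 3 or 9 µM in fifteen gene-edited A549, HepG2 and WPMY1 reporter lines before live imaging.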

A549-CANX-COX4 [2] = assay: as above
Procedure, shortened: as §1

A549-GM130-SQSTM1 [3] = assay: as above
Procedure, shortened: as §1

A549-TP53BP1-CLTA [4] = assay: as above
Procedure, shortened: as §1

A549-TUBA1B-RELA [5] = assay: as above
Procedure, shortened: as §1

HepG2-GM130-SQSTM1 [6] = assay: as above
Procedure, shortened: as §1

A549-ACTB-RAB5A [7] = assay: phenotypically active (imaging signature differs from DMSO and reproducible) at any of 0.3-9 uM (binary (1 = active, 0 = inactive)); higher = active
Procedure, shortened: as §1

A549-CANX-COX4 [8] = assay: as above
Procedure, shortened: as §1

A549-GM130-SQSTM1 [9] = assay: as above
Procedure, shortened: as §1

A549-TP53BP1-CLTA [10] = assay: as above
Procedure, shortened: as §1

A549-TUBA1B-RELA [11] = assay: as above
Procedure, shortened: as §1

HepG2-ACTB-RAB5A = assay: as above
Procedure, shortened: as §1

HepG2-CANX-COX4 = assay: as above
Procedure, shortened: as §1

HepG2-GM130-SQSTM1 [12] = assay: as above
Procedure, shortened: as §1

HepG2-TP53BP1-CLTA = assay: as above
Procedure, shortened: as §1

HepG2-TUBA1B-RELA = assay: as above
Procedure, shortened: as §1

WPMY1-CANX-COX4 = assay: as above
Procedure, shortened: as §1

WPMY1-GM130-SQSTM1 = assay: as above
Procedure, shortened: as §1

WPMY1-TP53BP1-CLTA = assay: as above
Procedure, shortened: as §1

WPMY1-TUBA1B-RELA = assay: as above
Procedure, shortened: as §1

Row | Compound | lowest phenotypically active concentration (A549-ACTB-RAB5A [1]) [µM] | lowest phenotypically active concentration (A549-CANX-COX4 [2]) [µM] | lowest phenotypically active concentration (A549-GM130-SQSTM1 [3]) [µM] | lowest phenotypically active concentration (A549-TP53BP1-CLTA [4]) [µM] | lowest phenotypically active concentration (A549-TUBA1B-RELA [5]) [µM] | lowest phenotypically active concentration (HepG2-GM130-SQSTM1 [6]) [µM] | phenotypically active (A549-ACTB-RAB5A [7]) | phenotypically active (A549-CANX-COX4 [8]) | phenotypically active (A549-GM130-SQSTM1 [9]) | phenotypically active (A549-TP53BP1-CLTA [10]) | phenotypically active (A549-TUBA1B-RELA [11]) | phenotypically active (HepG2-ACTB-RAB5A) | phenotypically active (HepG2-CANX-COX4) | phenotypically active (HepG2-GM130-SQSTM1 [12]) | phenotypically active (HepG2-TP53BP1-CLTA) | phenotypically active (HepG2-TUBA1B-RELA) | phenotypically active (WPMY1-CANX-COX4) | phenotypically active (WPMY1-GM130-SQSTM1) | phenotypically active (WPMY1-TP53BP1-CLTA) | phenotypically active (WPMY1-TUBA1B-RELA)
1 | COc1ccc(S(=O)(=O)Nc2cccnc2Nc2ccc(O)cc2)cc1 | 1 | 1 | 1 | 1 | 3 | 1 | 1 (active) | 1 (active) | 1 (active) | 1 (active) | 1 (active) | 1 (active) | 1 (active) | 1 (active) | 1 (active) | 1 (active) | 1 (active) | 1 (active) | 1 (active) | 1 (active)
2 | Cc1cn(CCN2CCN(c3ccccc3-c3cc(C#N)cc(C(=O)NCCCN4CCCC4)c3)CC2)c2ccccc12 | 1 | 3 | 1 | 3 | 1 | 3 | 1 (active) | 1 (active) | 1 (active) | 1 (active) | 1 (active) | 1 (active) | 1 (active) | 1 (active) | 1 (active) | 1 (active) | 1 (active) | 1 (active) | 1 (active) | 1 (active)
3 | CC(C)(C)Nc1nc(Nc2ccc(C(N)=O)cc2)cc(N)c1C#N | 3 | 3 | 3 | 3 | 3 | 3 | 1 (active) | 1 (active) | 1 (active) | 1 (active) | 1 (active) | 1 (active) | 1 (active) | 1 (active) | 1 (active) | 1 (active) | 1 (active) | 1 (active) | 1 (active) | 1 (active)
4 | CCCCCCCCCCCCCCCC[n+]1ccn(Cc2ccccc2)c1C | 1 | ≤ 0.3 | ≤ 0.3 | 1 | 1 | 1 | 1 (active) | 1 (active) | 1 (active) | 1 (active) | 1 (active) | 1 (active) | 1 (active) | 1 (active) | 1 (active) | 1 (active) | 1 (active) | 1 (active) | 1 (active) | 1 (active)
5 | C=C1CN(Cc2ccc(C(=O)Nc3ccccc3N)cc2)C(=O)c2ccccc21 | ≤ 0.3 | ≤ 0.3 | ≤ 0.3 | ≤ 0.3 | 1 | 1 | 1 (active) | 1 (active) | 1 (active) | 1 (active) | 1 (active) | 1 (active) | 1 (active) | 1 (active) | 1 (active) | 1 (active) | 1 (active) | 1 (active) | 1 (active) | 1 (active)
6 | Nc1ccc(-c2ccc3ncc4ccc(=O)n(-c5cccc(C(F)(F)F)c5)c4c3c2)cn1 [Torin 2] | ≤ 0.3 | ≤ 0.3 | ≤ 0.3 | ≤ 0.3 | ≤ 0.3 | ≤ 0.3 | 1 (active) | 1 (active) | 1 (active) | 1 (active) | 1 (active) | 1 (active) | 1 (active) | 1 (active) | 1 (active) | 1 (active) | 1 (active) | 1 (active) | 1 (active) | 1 (active)
7 | CCc1cccc(CC)c1NC(=O)N1Cc2[nH]nc(NC(=O)c3ccc(N4CCN(C)CC4)cc3)c2C1 | ≤ 0.3 | 3 | 1 | 3 | 1 | ≤ 0.3 | 1 (active) | 1 (active) | 1 (active) | 1 (active) | 1 (active) | 1 (active) | 1 (active) | 1 (active) | 1 (active) | 1 (active) | 1 (active) | 1 (active) | 1 (active) | 1 (active)
8 | COc1ccc(N2C(=O)CSC2c2cccc(Br)c2)c(OC)c1 (stereo not given) | 3 | 9 | 9 | 3 | 9 | 9 | 1 (active) | 1 (active) | 1 (active) | 1 (active) | 1 (active) | 1 (active) | 1 (active) | 1 (active) | 1 (active) | 1 (active) | 1 (active) | 1 (active) | 1 (active) | 1 (active)
9 | COc1cc(N2CCOCC2)ccc1Nc1ncc(Cl)c(Nc2ccccc2NS(C)(=O)=O)n1 | 3 | 3 | 3 | 3 | 3 | 3 | 1 (active) | 1 (active) | 1 (active) | 1 (active) | 1 (active) | 1 (active) | 1 (active) | 1 (active) | 1 (active) | 1 (active) | 1 (active) | 1 (active) | 1 (active) | 1 (active)
10 | COc1ccc(-c2cc3c(C)nc(N)nc3n([C@H]3CC[C@H](OCCO)CC3)c2=O)cn1 | ≤ 0.3 | ≤ 0.3 | ≤ 0.3 | ≤ 0.3 | ≤ 0.3 | ≤ 0.3 | 1 (active) | 1 (active) | 1 (active) | 1 (active) | 1 (active) | 1 (active) | 1 (active) | 1 (active) | 1 (active) | 1 (active) | 1 (active) | 1 (active) | 1 (active) | 1 (active)
11 | Cc1ccc(C(=O)N(CCCN)[C@@H](c2nc3cc(Cl)ccc3c(=O)n2Cc2ccccc2)C(C)C)cc1 [Ispinesib] | ≤ 0.3 | ≤ 0.3 | ≤ 0.3 | ≤ 0.3 | ≤ 0.3 | ≤ 0.3 | 1 (active) | 1 (active) | 1 (active) | 1 (active) | 1 (active) | 1 (active) | 1 (active) | 1 (active) | 1 (active) | 1 (active) | 1 (active) | 1 (active) | 1 (active) | 1 (active)
